NCOA2 inhibitor = inhibition of GAL4-SRC2 driven luciferase reporter, primary screen, SRC2 inhibitor project, cell-based, luminescence. hit rate 0.17% among 370,000. AID 651957, 2012. inhibition, % at 9 µM. HEK293 GAL4-SRC2 luciferase reporter;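 active = inhibition above the mean inhibition of all tested compounds plus 3 SD, set per campaign, cut at about 52% in these data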
NCOA3 inh = SRC3 coactivator transcriptional activity inhibitors, primary screen, cell-based, luminescence; Nuclear receptor coactivator 3 (Homo sapiens), Q9Y6Q9; HEK293 GAL4-SRC3 luciferase reporter; inhibition, % at 3.6 µM; hit rate 0.17% among 360,000; AID 588352, 2011;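 active = inhibition above a per-campaign cutoff, the mean of all compounds plus 3 SD, cut at about 60% in these data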;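 note: higher means less SRC3-driven luciferase light from the GAL4 reporter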
NCOA1 inh = SRC1 coactivator transcriptional activity inhibitors, primary screen, cell-based, luminescence; Nuclear receptor coactivator 1 (Homo sapiens), Q15788; HEK293 GAL4-SRC1 luciferase reporter; inhibition, % at 3.6 µM; hit rate 0.12% among 360,000; AID 588354, 2011;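 active = inhibition above the campaign mean plus 3 SD, with each screening campaign given its own cutoff, cut at about 60% in these data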
LGR2 antag = inhibitors of bursicon-induced LGR2 CRE-luciferase signal, primary screen, cell-based, HEK293, CRE-luciferase reporter, bursicon stimulation; Drosophila bursicon receptor LGR2 (rickets); bursicon-stimulated, 4 h; inhibition, % at 9.99 µM; hit rate 0.35% among 380,000; AID 720647, 2013;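 active = drop in luminescence signal, shown as inhibition above about 50% in the replicate tests, limit read from the data, passing the limit was not always enough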;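 note: agonist challenge used bursicon conditioned medium at about half maximal strength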
NR5A2 inv ag = LRH-1 (NR5A2) inverse agonists, primary screen, cell-based, luminescence, HEK293T, StAR-luciferase reporter. hit rate 0.13% among 360,000. inhibition, % at 3.6 µM. LRH-1 transfected, 24 h. Nuclear receptor subfamily 5 group A member 2 (Homo sapiens), O00482;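 active = inhibition above the mean inhibition of all tested compounds plus 3 SD, cut at about 73% in these data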
Large screens that a line does not name were inactive. This is a sample that favours compounds with a hit; in the whole collection about 0.48% have one here.

COc1ccc(-c2cc(=NCCCCCC(=O)O)c3cc(C)ccc3o2)cc1	none
CC1CC(C)CC(C)C(O)C(C#N)=CC=CCC(C2CCCC2C(=O)O)OC(=O)CC(O)C(C)C1 (stereo not given)	NCOA2 inhibitor 75.7, NCOA3 inh 93.6, NCOA1 inh 94.2, LGR2 antag 74.8, NR5A2 inv ag 98.4
CC12CC[C@H]3[C@@H](CCC4(O)C[C@H](O)CCC34/C=N/NC(=O)c3ccccc3Cl)C1(O)CCC2C1=CC(=O)OC1 (stereo not given in full)	none
COC(=O)C[C@@H]1CC[C@@H]2NC[C@H](O)COC[C@H]2O1	none (no result: NCOA2 inhibitor, NCOA3 inh, NCOA1 inh, NR5A2 inv ag)
O=C(Cc1ccccn1)N1CCCCN2[C@H](C1)[C@@H](c1ccc(C#Cc3ccccc3)cc1)[C@@H]2CO	none (no result: NCOA2 inhibitor, NCOA3 inh, NCOA1 inh, NR5A2 inv ag)
C[n+]1c(-c2ccccc2)cc(-c2ccc(Cl)cc2)cc1-c1ccccc1	none
CCOC(=O)c1cccc(-[n+]2c(-c3ccccc3)cc(-c3ccccc3)cc2-c2ccccc2)c1	none
Cc1ccc(-c2cc(-c3ccc(C)cc3)[n+](-c3ccccc3)c(-c3ccc(C)cc3)c2)cc1	NCOA3 inh 78.6, NCOA1 inh 65.3, NR5A2 inv ag 93.3 (no result: NCOA2 inhibitor, LGR2 antag)
O=C(Cc1ccccn1)N1CCCCN2[C@H](C1)[C@@H](c1ccc(-c3ccccc3)cc1)[C@@H]2CO	none (no result: NCOA2 inhibitor, NCOA3 inh, NCOA1 inh, NR5A2 inv ag)
Cc1ccc(-c2cc(-c3ccc(C)cc3)[n+](-c3ccc(C(=O)[O-])cc3)c(-c3ccc(C)cc3)c2)cc1	none
COc1ccc(-c2cc(=Nc3cccc(C(=O)O)c3)c3cc(C)ccc3o2)cc1	LGR2 antag 55.2
CC12CCC3C(CCC4(O)CC(O)CCC34C=O)C1(O)CCC2C1=CC(=O)OC1 (stereo not given)	NCOA3 inh 65.3, NCOA1 inh 65.0, LGR2 antag 84.2, NR5A2 inv ag 96.5
C[C@]12CCC3C(CCC4=CC(O)CC[C@@]43/C=N/O)C1(O)CCC2C1=CC(=O)OC1 (stereo not given in full)	NCOA3 inh 71.0, NCOA1 inh 78.3, LGR2 antag 81.9, NR5A2 inv ag 98.0
COC(=O)[C@H]1[C@H](CO)[C@H]2Cn3c(ccc(C4=CCCCC4)c3=O)[C@@H]1N2CC1CCCC1	none (no result: NCOA2 inhibitor, NCOA3 inh, NCOA1 inh, NR5A2 inv ag)
O=C1CNC[C@@H]2[C@H](c3ccc(Br)cc3)[C@H](CO)N12	none (no result: NCOA2 inhibitor, NCOA3 inh, NCOA1 inh, NR5A2 inv ag)
CN(C)CC#Cc1ccc([C@@H]2[C@H](CO)N3CCCCN(C(=O)Cc4ccccn4)C[C@@H]23)cc1	none (no result: NCOA2 inhibitor, NCOA3 inh, NCOA1 inh, NR5A2 inv ag)
CC12CCC3C(CCC4(O)CC(O)CCC34C=NO)C1(O)CCC2C1=COC(=O)C1 (stereo not given)	NCOA3 inh 88.9, NCOA1 inh 86.5, NR5A2 inv ag 99.0 (no result: LGR2 antag)
COCC#Cc1ccc([C@@H]2[C@H]3CN(C(=O)Cc4ccccn4)CCCCN3[C@H]2CO)cc1	none (no result: NCOA2 inhibitor, NCOA3 inh, NCOA1 inh, NR5A2 inv ag)
CCCCN=C[C@]12CCC(O)CC1(O)CCC1[C@@H]2CC[C@]2(C)[C@H](C3C=CC(=O)O3)CCC12O (stereo not given in full)	NCOA3 inh 80.2, NCOA1 inh 77.6, LGR2 antag 85.5, NR5A2 inv ag 97.1
CCCN1[C@@H]2Cn3c(cccc3=O)[C@H]1[C@@H](C(=O)N(C)C)[C@@H]2CO	none (no result: NCOA2 inhibitor, NCOA3 inh, NCOA1 inh, NR5A2 inv ag)
Cc1ccc(-c2cc(-c3ccccc3)cc(-c3ccccc3)[n+]2-c2ccccc2)cc1	NCOA2 inhibitor 74.6, NCOA3 inh 83.7, NR5A2 inv ag 97.6
c1ccc(-c2cc(-c3ccccc3)[n+](-c3ccccc3)c(-c3ccccc3)c2)cc1	NCOA3 inh 65.7, LGR2 antag 102.5
N#Cc1cccc(-c2ccc([C@H]3[C@@H](CO)N4CCCCN(C(=O)Cc5ccccc5)C[C@@H]34)cc2)c1	none (no result: NCOA2 inhibitor, NCOA3 inh, NCOA1 inh, NR5A2 inv ag)
C[C@H]1O[C@@H](OC2CC[C@]3(C=O)[C@H]4CC[C@]5(C)[C@@H](C6=CC(=O)OC6)CC[C@]5(O)[C@@H]4CC[C@]3(O)C2)CC2OC(C)(C)OC21 (stereo not given in full)	NCOA2 inhibitor 60.3, NCOA3 inh 86.3, NCOA1 inh 81.2, LGR2 antag 80.9, NR5A2 inv ag 98.8
O=C(Cc1ccncc1)N1CCCCN2[C@H](CO)[C@H](c3ccc(C#Cc4ccccc4F)cc3)[C@@H]2C1	none (no result: NCOA2 inhibitor, NCOA3 inh, NCOA1 inh, NR5A2 inv ag)
CN(C)c1ccc(-[n+]2c(-c3ccccc3)cc(-c3ccccc3)cc2-c2ccccc2)cc1	NCOA3 inh 82.5, NR5A2 inv ag 89.6
